Gal4-VP16 FLuc – VP16 counterscreen qHTS for inhibitors of ROR gamma transcriptional activity | Drosophila S2 Gal4-VP16 UAS-luciferase, luminescence, 20 h | Potency, µM (highest dose often 53.6 µM), for inactives: at the top dose activity, negative = inhibition, most hits filed as inhibitors | actives 3.5% (n = 310,000) | AID 2546, 2010;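 also: Gal4-VP16 expression switched on by copper sulfate through the metallothionein promoter; nearly all actives have a fitted effect of over 50% in size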
RORg inh – qHTS for inhibitors of ROR gamma transcriptional activity | Nuclear receptor ROR-gamma (Mus musculus), P51450 | Drosophila S2 Gal4-RORgamma UAS-luciferase reporter, 20 h | Potency, µM (titrated, usually from 53.6 µM), without a hit: top-dose activity change, negative = inhibition, actives largely listed as inhibitors | actives 5.4% (n = 310,000); also: nearly all actives have a fitted effect of over 60% in size
Target sequence (P51450 whole entry, looked up, the tested form may be a part): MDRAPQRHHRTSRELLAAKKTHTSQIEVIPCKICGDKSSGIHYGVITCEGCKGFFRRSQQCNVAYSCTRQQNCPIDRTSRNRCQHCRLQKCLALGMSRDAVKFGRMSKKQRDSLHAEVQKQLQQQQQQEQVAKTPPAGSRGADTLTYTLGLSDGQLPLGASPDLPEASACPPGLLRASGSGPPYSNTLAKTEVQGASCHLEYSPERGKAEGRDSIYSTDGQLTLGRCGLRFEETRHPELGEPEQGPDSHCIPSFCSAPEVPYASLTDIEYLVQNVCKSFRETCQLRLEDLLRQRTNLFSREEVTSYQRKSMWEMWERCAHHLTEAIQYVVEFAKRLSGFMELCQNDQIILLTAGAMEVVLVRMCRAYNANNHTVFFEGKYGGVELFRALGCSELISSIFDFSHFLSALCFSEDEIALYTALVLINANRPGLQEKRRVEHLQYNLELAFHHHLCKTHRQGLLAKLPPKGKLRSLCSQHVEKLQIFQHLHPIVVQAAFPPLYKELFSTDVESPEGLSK
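A Gal4/UAS one-hybrid system in insect cells: metallothionein-promoter Gal4–ROR gamma fusion plus Photinus luciferase reporter. Copper sulfate 700 uM final, 20 hr ambient incubation, luminescent detection after 10 min with reagent.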
TDP1 block – qHTS Assay for Inhibitors of Tyrosyl-DNA Phosphodiesterase (TDP1) | actives 0.28% (n = 350,000) | Potency, µM (highest dose often 130 µM), without a hit: at the top dose activity change, negative = inhibition, usual class: inhibitors | recombinant TDP1, AlphaScreen DNA substrate cleavage | AID 485290, 2010; also: nearly all actives have a fitted effect of over 40% in size
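Compounds were preincubated with Tdp1 (1 nM final) for 15 min at room temperature before substrate (15 nM final) started a 5 min reaction; beads (10 ug/ml final) were then added for 10 min before AlphaScreen detection.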
TDP1 cell CPT – qHTS for Inhibitors of human tyrosyl-DNA phosphodiesterase 1 (TDP1): qHTS in cells in presence of CPT; chicken DT40 Tdp1-/-;hTDP1 cells + 20 nM CPT, ATP luminescence, 48 h; Potency, µM (series often up to 46.2 µM), for the others: at the top dose activity change, negative = growth inhibition, usual class: inhibitors; actives 12% (n = 420,000); also: nearly all actives have a fitted effect of over 55% in size
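Cell growth measured by CellTiter-Glo luminescence after a minimum 48 h, 37 C compound exposure with 20 nM CPT in Tdp1-knockout DT40 cells stably expressing hTDP1, seeded 400/well; qHTS titration format.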
TDP1 cell noCPT – qHTS for Inhibitors of human tyrosyl-DNA phosphodiesterase 1 (TDP1): qHTS in cells in absence of CPT; DT40 Tdp1-/- hTDP1 cells, no CPT, ATP luminescence, 48 h; Potency, µM (top dose mostly 46.2 µM), for inactives: top-dose activity change, negative = growth inhibition, usual class: inhibitors; actives 15% (n = 420,000); AID 686978, 2013; also: nearly all actives have a fitted effect of over 55% in size
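Growth kinetics read by CellTiter-Glo luminescence after ≥48 hr at 37 °C. Cells: DT40 Tdp1-/- stably carrying human TDP1, 400 per well, compound exposure in the absence of CPT (DMSO vehicle).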
An asterisk follows results filed as active; ? = inconclusive; . = not tested or not shown; [ ] = remark or other dose. A selection: hits, their analogues and other compounds. The true share with any hit is near 19%. Calls follow the shape of the dose curve; as a rule, active = well fitted curve in the direction sought with a large enough effect; inconclusive = small, poorly fitted or top-dose-only effect, or another doubt; inactive = no such curve, though single readings can be large; an effect the other way counts as inactive or inconclusive. % is scaled to controls: 0 for no effect and ±100 for the full control effect; potency is read from the fitted curve at half-maximal effect.

SMILES	Gal4-VP16 FLuc	RORg inh	TDP1 block	TDP1 cell CPT	TDP1 cell noCPT
CN1CCc2c(sc3nc(SCC(N)=O)n(-c4ccccc4)c(=O)c23)C1	-0.6%	7.9%	-2.1%	3.2%	-21.2%
Cc1cc(C)nc(N2CCC(C(=O)Nc3ccc(Oc4ccccc4)cc3)CC2)n1	19.7%	-39.6%	-5.6%	5.8µM*	8.2µM*
COc1ccc2c(c1)OC[C@H]1[C@H]2N2C(=O)CN(Cc3ccccc3)C(=O)[C@@]2(C)[C@H]1c1ccccc1	.	.	.	18.4µM*	?
O=C(C[n+]1cccc2ccccc21)c1ccc(Cl)cc1	-2.9%	?	.	-21.7%	-13.3%
O=C(N/N=C/c1ccc(O)cc1O)c1ccncc1	0.2%	-23.1%	.	8.2µM*	4.61µM*
CCCCCC(=O)N/N=C/c1ccccc1[N+](=O)[O-]	15.2%	39.8%	7.1%	-5.2%	-25.5%
O=C1CN(C(=O)COC(=O)c2ccc(Cl)cc2)c2ccccc2N1	.	.	-13.3%	18.8%	-6.0%
COc1ccc(NC(=O)Cn2nc(SC)c(S(=O)(=O)c3ccc(C)cc3)c2N)cc1OC	.	.	0.0%	-7.4%	-22.2%
COc1ccc(CCNc2ncnc3sccc23)cc1OC	0.631µM*	?	2.6%	0.164µM*	0.291µM*
COC(=O)c1cc(S(=O)(=O)NC2CCCCC2)cn1C	2.7%	0.0%	1.1%	-10.7%	-7.5%
CCc1cc(C(=O)NNC(=O)CCl)sc1C	17.3%	10µM*	6.3%	14.6µM*	?
CN(CCC(=O)c1ccccc1)CCC(=O)c1ccccc1	1.5%	8.6%	.	4.61µM*	2.91µM*
CC(=O)NC(C)(c1ccccc1)c1nc(-c2ccncc2)cs1 (stereo not given)	.	.	.	-8.4%	-20.0%
Nc1ncc(Br)cc1S(=O)(=O)NCCC(=O)NCc1ccc(F)cc1	-6.9%	-9.6%	4.6%	-14.7%	14.6%
Cc1nc2ccn(Cc3ccco3)c(=O)c2cc1C(=O)NCc1ccccc1	.	.	8.4%	-25.2%	-14.6%
CCCCCOCC(O)CCC(=O)NN (stereo not given)	5.9%	-0.1%	0.0%	-8.0%	-2.3%
Fc1ccc(CNCc2ccccc2C(F)(F)F)cc1	-17.0%	-6.2%	10.1%	-9.0%	-9.5%
O=C(Nc1ccc(O)c2c(=O)cc(-c3cccc(Cl)c3)oc12)c1ccc(F)cc1	-11.3%	-3.5%	.	?	13µM*
CCc1cccc2c(C(=O)CCl)c[nH]c12	14.1µM*	?	5.5%	14.6µM*	20.6µM*
Cc1ccc(C(C)C)c(OCC(=O)Nc2ccc3c(c2)nc(CN2CCCC2)n3C)c1	3.0%	?	6.0%	?	14.6µM*
Cc1ccc(N(C(=O)c2ccn[nH]2)C(C(=O)NC2CCCC2)c2cccs2)cc1 (stereo not given)	3.1%	37.9%	-3.1%	.	.
O=C(OCCN1CCCCC1)c1c[nH]c2ccccc12	17.0%	7.5%	9.1%[56.1 µM]	4.1%	-1.3%
NC(=O)C1(N2CCCCC2)CCN(C(=S)Nc2cccc(Cl)c2)CC1	-11.6%	2.4%	1.9%	3.4%	-23.0%
COc1ccc(NC(=O)CSc2nc3c(c(=O)n(C)c(=O)n3C)n2C)c(OC)c1	4.8%	0.8%	13.9%	-10.9%	-28.6%
Cc1noc(C)c1-c1nc(Nc2ccncc2)c2ccccc2n1	-2.9%	8.91µM*	28.2µM*	-11.6%	?
SMILES	Gal4-VP16 FLuc	RORg inh	TDP1 block	TDP1 cell CPT	TDP1 cell noCPT
COc1ccc(C2=NOC(Cn3nc(C(=O)NCc4ccc(C)cc4)cc3-c3ccccc3)C2)cc1 (stereo not given)	.	.	1.8%	?	20.6µM*
O=C(NCc1nc(-c2ccc(C(F)(F)F)cc2)no1)Nc1ccc(OC(F)(F)F)cc1	?	2.0%	1.3%	?	8.2µM*
Cc1ccc(Cl)cc1NC(=O)c1ccccc1OCC(=O)N1CCOCC1	2.5%	19.3%	0.1%	?	1.5%
COc1cccc2sc(NC(=O)c3ccc4c(c3)OCCO4)nc12	.	.	5.4%	4.0%	-26.0%
CNc1oc(/C=C/c2cc(OC)c(OC)c(OC)c2)nc1C#N	.	.	7.0%	?	23.1µM*
Cc1ccc(S(=O)(=O)N/N=C/c2ccc(O)cc2O)cc1[N+](=O)[O-]	?	32.8%	0.0%	-28.8%	-14.4%
COc1ccc(-c2cn3c(n2)sc2cc(C(=O)NCCC4=CCCCC4)ccc23)cc1	.	.	1.3%	?	13µM*
c1ccc2sc(NCC3CCCO3)nc2c1 (stereo not given)	-8.4%	-42.3%	-1.8%	3.2%	-5.1%
O=C(c1ccccc1)C1CCN(C(=O)C2CCC(=O)N(Cc3ccccc3F)C2)CC1 (stereo not given)	9.9%	33.1%	5.5%	16.4µM*	20.6µM*
CCC(=O)N1CCN(c2ccc(NC(=O)COc3ccc(CC)cc3)cc2)CC1	-19.7%	-13.3%	-1.1%	-18.8%	20.6µM*
CCN(CC)CCCNC(=O)c1cc2c(Cl)nc3ccccc3c2s1	-19.0%	-28.4%	-1.1%	18.4µM*	?
CC(=O)O[C@H]1C[C@H]2CC[C@@H]3[C@@H](CC[C@]4(C)[C@H](OC(C)=O)[C@H]([N+]5(C)CCCCC5)C[C@@H]34)[C@]2(C)C[C@H]1[N+]1(C)CCCCC1	-2.9%[17 µM]	-0.6%[16.9 µM]	1.3%[56.1 µM]	.	.
Cc1ccc(S(=O)(=O)CCC(=O)OCC(=O)c2c[nH]c3ccccc23)cc1	-3.8%	20.4%	-1.9%	-1.8%	?
CCOc1cc(OCC)cc(C(=O)N2CCC[C@H]2C(=O)N2CCC[C@H]2C(=O)NCc2ccccn2)c1	.	.	.	5.9%	-4.0%
Cc1ccc(S(=O)(=O)N2[C@@H](c3ccc(F)cc3)C(C(=O)O)=CC[C@H]2c2ccc3c(c2)OCO3)cc1	.	.	1.6%	0.4%	3.2%
Cc1ccc(C(=O)NC(=S)Nc2ccc(N3CCOCC3)cc2)cc1C	?	2µM*	10.3%	?	14.6µM*
Cc1ccc(-c2nn(-c3ccccc3)c3[nH]c(=O)c(CNCCN(C)C)cc23)cc1	7.94µM*	3.98µM*	4.8%	.	.
COc1ccccc1NC(=O)Nc1nc(C(N)C(C)C)cs1 (stereo not given)	.	.	.	?	20.6µM*
Cc1ccc(C)c(NC(=O)c2cc(-c3ccccc3)nn2-c2ccccc2)c1	22.4µM*	15.3%	2.7%	?	?
O=C(Nc1cccc(C(F)(F)F)c1)c1cccnn1	-2.1%	42.0%	.	-17.1%	-3.2%
C=CCn1c(-c2cccc(OC)c2OC)n[nH]c1=S	?	11.2µM*	-8.0%	?	?
Cc1c(CCO)sc[n+]1CC(=O)OCCC12CC3CC(CC(C3)C1)C2	-14.5%	-13.2%	1.9%	?	?
